Test results reported in PubChem BioAssay AID588492 (Sanford-Burnham Center for Chemical Genomics, 2011).
In all, about 360,000 compounds went through this assay and about 2,300 (0.64%) were called active.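 Rule for the calls: active = compounds giving at least 50% protection of heart cells from peroxide-induced death in the single-dose screen, raw or plate-pattern-corrected value; inactive = the rest.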 The full list was thinned out, with actives kept by preference.

Assay: cardioprotection against H2O2-induced cell death, primary screen, uHTS, H9c2 cells, ATPLite luminescence (AID 588492);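 note: 0% = DMSO wells with peroxide and 100% = DMSO wells without peroxide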
Settings: H9c2 cardiomyocytes, H2O2 injury protection, 2 h, at 20 µM, active compounds read high
With `CCCCn1nc(C(=O)OCC(=O)Nc2sccc2C(N)=O)c2ccccc2c1=O` the protection from H2O2 cell death was 29.8% (inactive). For `Cc1cc2c(cc1S(=O)(=O)CCC(=O)NCc1ccccc1)OCC(=O)N2`, the protection from H2O2 cell death was 2.9% (inactive). With `N#Cc1ccc(OCC(=O)Nc2nc(-c3ccccn3)cs2)cc1` the protection from H2O2 cell death was 69.2% (active). For `CC1=C/C(=N\S(=O)(=O)c2ccccc2)C(C(C)C)=CC1=O`, the protection from H2O2 cell death was 63.7% (active). For `CCc1cc(=O)oc2cc(OCC(=O)N3CCCc4ccccc43)ccc12`, the protection from H2O2 cell death was 22.6% (inactive). With `COc1ccc(CNC(=O)c2ccc(NS(=O)(=O)c3ccc4[nH]c(=O)[nH]c4c3)cc2)cc1OC` the protection from H2O2 cell death was 0.1% (inactive). In the case of `O=C(NCCc1ccccc1)/C(=C\c1ccc([N+](=O)[O-])cc1)NC(=O)c1ccccc1`, the protection from H2O2 cell death is reported as 16.6% (inactive). In the case of `N#Cc1ccsc1NC(=O)CN1CCN(S(=O)(=O)c2cc(Cl)ccc2Cl)CC1`, the protection from H2O2 cell death is reported as 8.3% (inactive). In the case of `Cc1cc2c3ccccc3[nH]c(=O)n2n1`, the protection from H2O2 cell death is reported as 2.8% (inactive). With `O=C(CSc1c2c(nc3ccc(Cl)cc13)CCCC2)NCc1ccco1` the protection from H2O2 cell death was 5.3% (inactive). In the case of `Cn1nnnc1-c1cc(Cl)cc(Cl)c1`, the protection from H2O2 cell death is reported as -2.9% (inactive). With `COc1ccc(S(=O)(=O)/N=C2\C=C(NS(=O)(=O)c3ccccc3)C(=O)c3ccccc32)cc1` the protection from H2O2 cell death was -11.4% (inactive). In the case of `COc1ccc(CCn2c(=N)c(C(=O)NCC3CCCO3)cc3c(=O)n4cccc(C)c4nc32)cc1OC` (stereo not given), the protection from H2O2 cell death is reported as 59.6% (active). With `CC(=O)c1cccc(-c2cnc3c(NC=O)cc(-c4ccc(N5CCN(C)CC5)cc4)cn23)c1` the protection from H2O2 cell death was 0.9% (inactive). With `COC(=O)c1ccc2nc(-c3ccc(Cl)cc3)c(Cc3cccc(F)c3)n2c1` the protection from H2O2 cell death was -2.7% (inactive). In the case of `CCOC(=O)Cn1c(O)c(N=NC(=O)CNC(=O)Cc2ccccc2)c2ccccc21`, the protection from H2O2 cell death is reported as 6.8% (inactive). In the case of `CCc1ccc(OCC(=O)NCC(c2ccc(Cl)cc2)N2CCCCC2)cc1` (stereo not given), the protection from H2O2 cell death is reported as 2.7% (inactive). In the case of `COc1ccc(C(=O)CSc2nnc(NC(=O)C3CC(=O)N(c4cccc(OC)c4)C3)s2)cc1` (stereo not given), the protection from H2O2 cell death is reported as -1.6% (inactive). In the case of `CC(Oc1ccc(Cl)cc1)C(=O)OCC(=O)Nc1ncc(Cl)cc1Cl` (stereo not given), the protection from H2O2 cell death is reported as 7.1% (inactive). In the case of `CN(Cc1c(F)cccc1Cl)C(=O)COC(=O)Cn1cnc2ccccc2c1=O`, the protection from H2O2 cell death is reported as -4% (inactive). In the case of `CCSc1nnc(SCC(=O)NNC(=O)c2ccccc2F)s1`, the protection from H2O2 cell death is reported as -2.9% (inactive). In the case of `Cn1c(C(=O)NCCc2ccsc2)cc2c(=O)n(C)c3ccccc3c21`, the protection from H2O2 cell death is reported as 96.5% (active). For `COc1cc(Br)cc(/C=N/c2ncn[nH]2)c1O`, the protection from H2O2 cell death was 88.7% (active). In the case of `CC(C)c1c(C(=O)N/N=C/c2ccccc2C(=O)O)nnn1-c1nonc1N`, the protection from H2O2 cell death is reported as 5.1% (inactive). For `O=C(c1ccc(O)cc1)c1ccc(C(=O)O)c(C(=O)O)c1`, the protection from H2O2 cell death was 5.7% (inactive). For `Cc1cc(C)c(-c2csc(NC(=O)CCCc3nc4ccccc4c(=O)[nH]3)n2)c(C)c1`, the protection from H2O2 cell death was -4.2% (inactive). With `Cc1ccc(NC(=O)Cn2cccc2C2=NC(c3ccccc3)CO2)c(C)c1` (stereo not given) the protection from H2O2 cell death was -6.9% (inactive). For `CCOc1cc(N2CCOCC2)c(OCC)cc1NC(=O)COc1cccc2cccnc12`, the protection from H2O2 cell death was 50.1% (active). For `O=C(CSC1=Nc2ccccc2C2=NC(c3ccccc3)C(=O)N12)NCC1CCCO1` (stereo not given), the protection from H2O2 cell death was 29.7% (inactive). For `COc1ccccc1N(C)S(=O)(=O)c1ccc(Cl)c(C(=O)Nc2ccncc2)c1`, the protection from H2O2 cell death was -8.6% (inactive). With `CCOC(=O)CSc1nc(N2CCOCC2)c2c(c1C#N)CC(C(C)C)OC2` (stereo not given) the protection from H2O2 cell death was -4% (inactive). In the case of `COc1ccc(CCNC(=O)CCn2c(=O)c3ccccc3n(CC(=O)NCC3CCCO3)c2=O)cc1OC` (stereo not given), the protection from H2O2 cell death is reported as 7.8% (inactive). With `Cc1cc(C(F)F)nn1CC(=O)NC1CCCCCC1` the protection from H2O2 cell death was -3.7% (inactive). For `O=C(N/N=C/c1cc(Cl)cc([N+](=O)[O-])c1O)C(O)(c1ccccc1)c1ccccc1`, the protection from H2O2 cell death was 56.6% (active). For `Cc1ccc(NC(=O)C2CC2c2ccccc2)cc1` (stereo not given), the protection from H2O2 cell death was -6.9% (inactive). In the case of `Cc1nnc(C)c2c(C)n(N)c(C)c12`, the protection from H2O2 cell death is reported as 15.4% (inactive). For `COc1cccc(CNc2nc3cc(-c4csc5ccccc45)sc3c(=O)n2C)c1`, the protection from H2O2 cell death was -3.9% (inactive). With `CCc1cccc(CC)c1N1C(=O)CC(Sc2ccccc2N)C1=O` (stereo not given) the protection from H2O2 cell death was -0.9% (inactive). With `O=[N+]([O-])c1cc(Cl)cc(/C=N/NC(=S)Nc2cc(S(=O)(=O)N3CCOCC3)ccc2Cl)c1O` the protection from H2O2 cell death was -20.3% (inactive). For `O=C(Nc1cccc2cccnc12)c1ccc2sc([C@H]3C[C@H](O)[C@@H](CO)O3)nc2c1`, the protection from H2O2 cell death was 76.9% (active). With `COc1ccccc1OCC(=O)Nc1ccccc1C(=O)NC1CC1` the protection from H2O2 cell death was 4.6% (inactive). For `CCC(CC)C(=O)Nc1c2c(nn1-c1ccc(C)cc1)CS(=O)(=O)C2`, the protection from H2O2 cell death was -4.5% (inactive). In the case of `COc1cc2[nH]c(O)c(C=O)c2cc1OC`, the protection from H2O2 cell death is reported as 4.5% (inactive). In the case of `Cc1ccc(/C=N/NC(=O)C2=NNC(c3ccccc3)(c3ccccc3)C2)c(O)c1`, the protection from H2O2 cell death is reported as 60.3% (active). For `CC(C)(C)c1ccc(NC(=O)COC(=O)CCc2nc3ccccc3c(=O)[nH]2)cc1`, the protection from H2O2 cell death was 36.5% (inactive). With `O=C(NN=Cc1ccc2c(c1)CCC2)c1ccccc1O` the protection from H2O2 cell death was -17.8% (inactive). With `COc1cccc(C2c3[nH]c4ccccc4c3CCN2Cc2cccc(C)n2)c1` (stereo not given) the protection from H2O2 cell death was -1.8% (inactive). In the case of `CCOC(=O)C1CCN(S(=O)(=O)c2ccc3c(c2)N(C)C(=O)CC(=O)N3C)CC1`, the protection from H2O2 cell death is reported as -1.6% (inactive). In the case of `Oc1ccc(Br)cc1C=Nc1ccc2[nH]ncc2c1`, the protection from H2O2 cell death is reported as 63.8% (active). With `Cc1c(CC(=O)N2CCN(C(=O)C3COc4ccccc4O3)CC2)c(=O)oc2c(O)c(O)ccc12` (stereo not given) the protection from H2O2 cell death was 61.9% (active). In the case of `COc1cc(C(C)=O)ccc1OC(C)C(=O)Nc1ccc(S(=O)(=O)N2CCCC2)cc1` (stereo not given), the protection from H2O2 cell death is reported as 4.6% (inactive). In the case of `[O-][n+]1ccc(OCc2ccccc2)cc1`, the protection from H2O2 cell death is reported as -5.2% (inactive). In the case of `COC(=O)c1ccc(CSc2nnc(N)s2)o1`, the protection from H2O2 cell death is reported as -10.8% (inactive). With `Cc1nc2ccccc2n1CC(=O)N/N=C/c1cccs1` the protection from H2O2 cell death was -3.1% (inactive). With `O=C(CN(c1ccc2c(c1)OCCO2)S(=O)(=O)c1ccccc1)Nc1ccc2c(c1)OCO2` the protection from H2O2 cell death was 79.8% (active). With `Cc1cc(C(=O)N/N=C/c2cc([N+](=O)[O-])cc(C)c2O)n[nH]1` the protection from H2O2 cell death was 58.2% (active). For `CCCn1c(SCC(=O)c2ccc3c(c2)OCCO3)nnc1C(C)C`, the protection from H2O2 cell death was 2.3% (inactive). For `C/C(=N\NS(=O)(=O)c1ccccc1)c1c(O)cc(C)oc1=O`, the protection from H2O2 cell death was -1% (inactive). In the case of `O=C(CCc1nnc(CCCCc2ccccc2)o1)NC(c1cccnc1)C(F)(F)F` (stereo not given), the protection from H2O2 cell death is reported as 0.8% (inactive). In the case of `CN(C)CCNc1ccc(-c2n[nH]c(=O)c3ccccc23)cc1[N+](=O)[O-]`, the protection from H2O2 cell death is reported as 61.1% (active). For `CCc1nc2ccc(C(=O)NC3CCN(Cc4ccccc4)CC3)cn2c1N(C)CCN1CCOCC1`, the protection from H2O2 cell death was 7% (inactive). With `O=C(N/N=C/c1ccccc1O)/C(=C/c1ccccc1)CCO` the protection from H2O2 cell death was 35.8% (inactive). With `CN(C(=O)c1ccccn1)c1nnc(-c2ccccn2)s1` the protection from H2O2 cell death was -5.5% (inactive). In the case of `COc1ccc(-c2cc(NC=O)c3ncc(-c4cc(OC)c(OC)c(OC)c4)n3c2)c(OC)c1`, the protection from H2O2 cell death is reported as 17.5% (inactive). For `COc1ccc(CCNc2cc(C)nc3c(-c4ccc(Cl)cc4)c(C)nn23)cc1OC`, the protection from H2O2 cell death was 0.4% (inactive). For `Cn1c2c(c(=O)n(C)c1=O)C(c1ccc(O)cc1)Nc1ccccc1O2` (stereo not given), the protection from H2O2 cell death was 2.1% (inactive). For `COc1ccc(S(=O)(=O)N2CCCCCC2)cc1NC(=O)Cc1ccc(OC)c(OC)c1`, the protection from H2O2 cell death was 4% (inactive). In the case of `O=C(NC(=O)N1CCSCC1)c1c(Cl)cccc1Cl`, the protection from H2O2 cell death is reported as 4.6% (inactive). For `CC(C)C1N=C2c3ccccc3N=C(SCC(=O)c3ccc(O)c(O)c3)N2C1=O` (stereo not given), the protection from H2O2 cell death was 96.8% (active). In the case of `COc1cccc(Cn2cnc3c([N+](=O)[O-])c(C)c(C)cc32)c1`, the protection from H2O2 cell death is reported as 1.8% (inactive). In the case of `Cc1ccc(-c2csc(NC(=O)Cn3[nH]c(=O)c4ccccc4c3=O)n2)cc1`, the protection from H2O2 cell death is reported as 52% (active). With `O=C1NC[C@@H](c2ccccc2)OC(=O)[C@H](Cc2ccc(F)cc2)CC/C=C/C[C@H]1CC(=O)N(CCO)Cc1ccccc1` the protection from H2O2 cell death was 61.8% (active). For `Cc1c(C(=O)O)nnn1-c1nonc1N`, the protection from H2O2 cell death was 3.3% (inactive). With `Cc1ccc([N+](=O)[O-])c(OCCCNCC(C)O)c1` (stereo not given) the protection from H2O2 cell death was 0.6% (inactive). For `CCCC(=O)NC(Nc1ccccc1OC)C(Cl)(Cl)Cl` (stereo not given), the protection from H2O2 cell death was 3% (inactive). With `C=CCn1c(-c2ccc(Cl)cc2)ccc(C#N)c1=O` the protection from H2O2 cell death was -10% (inactive). For `NC(=O)CSC1=Nc2ccccc2C2=NC(CCC(=O)NCc3ccc(F)cc3)C(=O)N12` (stereo not given), the protection from H2O2 cell death was 2.5% (inactive). With `COc1ccccc1C(=O)NC(CCSC)C(=O)NNC(=O)c1ccccc1C` (stereo not given) the protection from H2O2 cell death was 4.9% (inactive). With `Cc1ccc(NS(=O)(=O)c2ccc3c(c2)NC(=O)CO3)cc1` the protection from H2O2 cell death was -11.5% (inactive). For `O=C(CSc1ncn[nH]1)Nc1nc2c(F)c(F)c(F)cc2s1`, the protection from H2O2 cell death was -1.5% (inactive). In the case of `CCN(CC)CCCNC(=O)c1c(O)c2cc(F)cc3c2n(c1=O)C(C)CC3` (stereo not given), the protection from H2O2 cell death is reported as 22.2% (inactive). With `CCCc1c(C)nc2scc(-c3ccc(Cl)cc3)n2c1=O` the protection from H2O2 cell death was -0.2% (inactive). In the case of `CCOC(=O)Cc1csc(SCc2cc(=O)oc3cc(O)ccc23)n1`, the protection from H2O2 cell death is reported as 55.7% (active). For `O=C(COc1ccccc1O)NC1CCCC1`, the protection from H2O2 cell death was -0.6% (inactive). With `CN(C)CCN1CCN(c2cc(-c3cccc(Cl)c3)nc3ccnn23)CC1` the protection from H2O2 cell death was 19.8% (inactive). In the case of `COc1cccc(-c2cnc3c(NC(C)=O)cc(-c4cccc(NC(C)=O)c4)cn23)c1`, the protection from H2O2 cell death is reported as 41.9% (inactive). For `CCn1c(C(O)c2cc(OC)ccc2OC)nc2ccccc21` (stereo not given), the protection from H2O2 cell death was -3.6% (inactive). In the case of `COc1ccc(Cl)cc1S(=O)(=O)N1CCN(CC(=O)C(C)(C)C)CC1`, the protection from H2O2 cell death is reported as -8.8% (inactive). With `Cc1nonc1OCCn1nnnc1N` the protection from H2O2 cell death was -1.7% (inactive). In the case of `CC1(C)OC(=O)C2=C(CC(c3ccccc3)OC2CCc2ccccc2)O1` (stereo not given), the protection from H2O2 cell death is reported as -19.2% (inactive).
